PubChem BioAssay
Activity calls are given as the source filed them.

How the values were obtained:
[1] = system: XIP peptide (Xip251-270) binding; test: small-molecule binders of XIP peptide, primary screen, biochemical, small-molecule microarray, fluorescence 635/667 nm, 0.1 µg/mL protein (AID 1182); settings: fluorescent protein binding, 635 nm, higher = more signal, called active from +8 up or from −8 down
[2] = system: XIP peptide (Xip251-270); test: small-molecule binders of XIP peptide, primary screen, biochemical, small-molecule microarray, fluorescence 635/667 nm, 0.5 µg/mL protein (AID 1183); settings: small-molecule microarray binding, fluorescence 635 nm; higher = more signal
[3] = Plasmodium falciparum growth inhibition, primary screen, strain 3D7, DAPI fluorescence, 100 nL (AID 1184);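 further: parasites grown inside human red blood cells in medium with human serum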; settings: P. falciparum 3D7 growth, 3 d, higher = more signal
[4] = biological target: Homeobox protein Hox-A13 (Mus musculus) (UniProt Q62424); test: inhibitors of HoxA13-DNA binding, primary screen, biochemical, fluorescence polarization, labeled oligonucleotide (AID 1185); settings: 15 min, higher = more signal, called active from +8 up or from −8 down
Sequence of Homeobox protein Hox-A13 (Mus musculus) (Q62424 whole entry, looked up): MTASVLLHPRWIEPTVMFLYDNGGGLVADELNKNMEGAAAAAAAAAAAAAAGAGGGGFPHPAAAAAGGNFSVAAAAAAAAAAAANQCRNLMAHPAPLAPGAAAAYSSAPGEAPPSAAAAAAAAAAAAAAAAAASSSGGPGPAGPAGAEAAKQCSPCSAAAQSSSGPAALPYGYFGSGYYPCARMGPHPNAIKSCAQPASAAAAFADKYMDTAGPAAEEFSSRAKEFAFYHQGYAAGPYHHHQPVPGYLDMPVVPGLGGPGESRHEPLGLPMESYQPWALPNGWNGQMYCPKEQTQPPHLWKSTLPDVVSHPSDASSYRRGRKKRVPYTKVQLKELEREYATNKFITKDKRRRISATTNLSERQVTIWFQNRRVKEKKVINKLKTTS

Compound	composite z-score [1]	composite z-score [2]	z-score [3]	z-score [4]
CCN1C(=O)[C@H]2[C@H]3[C@H](O)[C@H](O)CC(=O)[C@@H]3CC[C@H]2C1=O	0.221 (inactive)	0.488	1.51	0.202 (inactive)
CO[C@@H]1COC(=O)[C@@H](C)NC(=O)CC=C[C@@H](C)[C@H](NS(=O)(=O)c2ccc(C)cc2)COC(=O)[C@H](C)NC(=O)CC=C[C@H]1C	0.199 (inactive)	0.113	0.327	-0.348 (inactive)
COC(=O)[C@@H]1CC[C@H](C)[C@@H](c2ccc(C)cc2)N1C(=O)c1ccc(C=NO[C@@H]2O[C@H](COC(C)=O)[C@@H](OC(C)=O)[C@H](OC(C)=O)[C@H]2OC(C)=O)cc1	-0.279 (inactive)	0.649	-1.4	0.102 (inactive)
CC(C)=CCCC(C)=CCON=C1C[C@@H](O)[C@@H](O)[C@@H]2[C@@H]3C(=O)N(Cc4ccccc4)C(=O)[C@@H]3CC[C@H]12	-0.0515 (inactive)	0.419	-0.869	-4.91 (inactive)
CCOC(=O)[C@H](CC(C)C)NC(=O)CCC1CC(OC(=O)NCc2ccc3c(c2)OCO3)CC2(CCCC(COC(=O)NCCCN3CCCC3=O)O2)O1 (stereo not given in full)	-0.228 (inactive)	0.6	-1.61	-5.69 (inactive)
CCc1cc2c(nc1CC)CCN(CCC(C)=NOC[C@H]1O[C@H](c3ccccc3)C=C[C@@H]1Oc1ccc(OC)cc1)C2	0.248 (inactive)	0.431	-1.63	-3.13 (inactive)
CON=Cc1ccc(C(=O)N2[C@H](c3ccc(C)cc3)[C@@H](C)CC[C@H]2C(=O)OC)cc1	-0.288 (inactive)	0.488	-0.141	-3.49 (inactive)
COC(=O)CC=C[C@@H](C)[C@@H](C=NO[C@@H](C)c1cn([C@H](CO)Cc2ccccc2)nn1)OC	-0.179 (inactive)	0.0522	0.141	-0.41 (inactive)
COC(=O)CC=C[C@@H](C)[C@@H](C=NO[C@@H](C)c1cn([C@H](CO)Cc2ccccc2)nn1)NS(=O)(=O)c1ccc(C)cc1	-0.294 (inactive)	0.464	0.281	-4.93 (inactive)
CCOC(=O)[C@H](Cc1ccccc1)NC(=O)CCC1CC(OC(=O)NCCc2ccc(F)cc2)CC2(CCCC(COC(=O)NCCc3ccc(Cl)cc3)O2)O1 (stereo not given in full)	-0.345 (inactive)	0.348	-1.84	-3.08 (inactive)
Cc1cc2c(c(=O)o1)[C@@H](O)[C@H]1O[C@H]1C2=O	-0.483 (inactive)	0.274	-0.807	-1.3 (inactive)
C[n+]1ccc(-c2ccc(CO)cc2)cc1	0.725 (inactive)	-0.227	1.09	-2.76 (inactive)
CO[C@H]1COC(=O)CC=C[C@H](C)[C@@H](OC)COC(=O)[C@@H](C)COC(=O)CC=C[C@@H]1C	-0.0653 (inactive)	-0.396	-0.276	-1.42 (inactive)
CO[C@H]1COC(=O)[C@@H](Cc2ccccc2)NC(=O)[C@@H](C)COC(=O)CCC[C@@H]1C	0.0283 (inactive)	0.171	-0.0331	-0.733 (inactive)
CCOC(=O)[C@H](Cc1ccccc1)NC(=O)OC1CC(CCC2CC(CC)=NO2)OC2(CCCC(COC(=O)NCCC(C)C)O2)C1 (stereo not given in full)	0.654 (inactive)	0.527	-1.04	-5.07 (inactive)
C[C@@H](c1ccccc1)N1C(=O)[C@H]2[C@H]3[C@H](O)[C@H](O)CC(=NOCc4ccccc4)[C@H]3CC[C@H]2C1=O	-0.0218 (inactive)	0.548	0.754	0.0197 (inactive)
COC(=O)CC=C[C@@H](C)[C@@H](C=NO[C@@H](C)c1cc(-c2c(C)cc(C)cc2C)no1)NS(=O)(=O)c1ccc(C)cc1	-0.105 (inactive)	-0.91	-0.842	-2.92 (inactive)
C=Cc1ccc([C@H]2N[C@H](C(=O)O)CC[C@@H]2C)cc1	-0.132 (inactive)	-0.0045	2.18	-0.69 (inactive)
O=C(NN=C1C[C@@H](O)[C@@H](O)[C@@H]2[C@@H]3C(=O)N(C[C@@H]4CCCO4)C(=O)[C@@H]3CC[C@H]12)OCc1ccccc1	-0.526 (inactive)	-0.314	0.0837	0.901 (inactive)
CCOC(=O)[C@H](Cc1ccccc1)NC(=O)CCC1CC(OC(=O)NCc2cccc3ccccc23)CC2(CCCC(COC(=O)NCc3cccc(C(F)(F)F)c3)O2)O1 (stereo not given in full)	0.418 (inactive)	0.335	-1.39	-4.31 (inactive)
